About 35 (0.05%) of roughly 75,000 compounds were called active. Calls come from the whole dose curve; as a rule, active = well fitted inhibition curve with a large enough effect; inconclusive = small, poorly fitted or top-dose-only effect; inactive = no such curve, though single readings can be large or run the other way. What follows is part of a selection rich in actives, with near analogues and random picks from the rest.
Target: Breast cancer type 1 susceptibility protein (Homo sapiens) (UniProt P38398)
Experiment: qHTS Assay for Inhibitors of BRCT-Phosphoprotein Interaction (Green Fluorophore);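 for activity change, negative = inhibition: plate controls were peptide without protein for full effect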
Conditions: BRCA1 BRCT-phosphopeptide binding, green fluorescence polarization; series mostly up to 76.9 µM; activity change, negative = inhibition: at the top concentration
Procedure: NIH Molecular Libraries Screening Centers Network [MLSCN]
NIH Chemical Genomics Center [NCGC]
PI Name: Natarajan, Amarnath; University of Texas
A complex of BRCT (C-terminal portion of BRCA1, MW ~35 kDa, His-tagged) and fluorescently labeled pBACH1 phosphorylated 10 aa peptide fragment of BACH1, a helicase implicated in DNA repair, is incubated with library members. Inhibitors of BRCT-pBACH1 binding are detected by a decrease in the fluorescence polarization (FP) of the fluorophore. In order to minimize the effect of fluorescence artifacts and to increase the overall robustness of the screen, the compound library members were incubated in separate reactions with fluorescein labeled probe-protein complexes. Protein and labeled probes were supplied by Dr. Amarnath Natarajan, Department of Pharmacology and Toxicology, University of Texas Medical Branch Galveston, TX.
Assay Buffer: 16mM Na2HPO4, 4 mM NaH2PO4, 150 mM NaCl, 1 mM EDTA, 1 mM DTT, 0.02% NaN3, and 0.01% Tween 20 at pH 7.3.
100 nM labeled decapeptide/250 nM protein in columns 1, 2, 5 - 48. Titration of unlabeled decapeptide control (from 10 mM, then 1:2 dilution in duplicate) pin-transferred to column 2, rows 1 to 16. Column 1 is neutral.
Three uL of reagents were dispensed to 1536-well Greiner black solid-bottom plates. Compounds and controls (23 nL) were transferred
via Kalypsys PinTool. The plates were incubated for 12 min at room temperature, and then read on ViewLux (Perkin-Elmer) High throughput CCD imager using FITC for the fluorescein-labeled decapeptide probe polarization filter sets. During dispense, reagent bottles were kept submerged into 4 deg C water bath and all liquid lines were covered with aluminum foil to minimize probe and protein degradation. All screening operations were performed on a Kalypsys robotic system (Kalypsys, Inc., San Diego, CA) containing one RX-130 and two RX-90 anthropomorphic robotic arms. The timing and order of assay plates passing through the screening system were adjusted such that each compound library plate was assayed against the fluorescein- and rhodamine-labeled assay systems at immediately adjacent time points.
Potency is the fitted concentration of half-maximal effect.

Breast cancer type 1 susceptibility protein (Homo sapiens), sequence (P38398 whole entry, looked up): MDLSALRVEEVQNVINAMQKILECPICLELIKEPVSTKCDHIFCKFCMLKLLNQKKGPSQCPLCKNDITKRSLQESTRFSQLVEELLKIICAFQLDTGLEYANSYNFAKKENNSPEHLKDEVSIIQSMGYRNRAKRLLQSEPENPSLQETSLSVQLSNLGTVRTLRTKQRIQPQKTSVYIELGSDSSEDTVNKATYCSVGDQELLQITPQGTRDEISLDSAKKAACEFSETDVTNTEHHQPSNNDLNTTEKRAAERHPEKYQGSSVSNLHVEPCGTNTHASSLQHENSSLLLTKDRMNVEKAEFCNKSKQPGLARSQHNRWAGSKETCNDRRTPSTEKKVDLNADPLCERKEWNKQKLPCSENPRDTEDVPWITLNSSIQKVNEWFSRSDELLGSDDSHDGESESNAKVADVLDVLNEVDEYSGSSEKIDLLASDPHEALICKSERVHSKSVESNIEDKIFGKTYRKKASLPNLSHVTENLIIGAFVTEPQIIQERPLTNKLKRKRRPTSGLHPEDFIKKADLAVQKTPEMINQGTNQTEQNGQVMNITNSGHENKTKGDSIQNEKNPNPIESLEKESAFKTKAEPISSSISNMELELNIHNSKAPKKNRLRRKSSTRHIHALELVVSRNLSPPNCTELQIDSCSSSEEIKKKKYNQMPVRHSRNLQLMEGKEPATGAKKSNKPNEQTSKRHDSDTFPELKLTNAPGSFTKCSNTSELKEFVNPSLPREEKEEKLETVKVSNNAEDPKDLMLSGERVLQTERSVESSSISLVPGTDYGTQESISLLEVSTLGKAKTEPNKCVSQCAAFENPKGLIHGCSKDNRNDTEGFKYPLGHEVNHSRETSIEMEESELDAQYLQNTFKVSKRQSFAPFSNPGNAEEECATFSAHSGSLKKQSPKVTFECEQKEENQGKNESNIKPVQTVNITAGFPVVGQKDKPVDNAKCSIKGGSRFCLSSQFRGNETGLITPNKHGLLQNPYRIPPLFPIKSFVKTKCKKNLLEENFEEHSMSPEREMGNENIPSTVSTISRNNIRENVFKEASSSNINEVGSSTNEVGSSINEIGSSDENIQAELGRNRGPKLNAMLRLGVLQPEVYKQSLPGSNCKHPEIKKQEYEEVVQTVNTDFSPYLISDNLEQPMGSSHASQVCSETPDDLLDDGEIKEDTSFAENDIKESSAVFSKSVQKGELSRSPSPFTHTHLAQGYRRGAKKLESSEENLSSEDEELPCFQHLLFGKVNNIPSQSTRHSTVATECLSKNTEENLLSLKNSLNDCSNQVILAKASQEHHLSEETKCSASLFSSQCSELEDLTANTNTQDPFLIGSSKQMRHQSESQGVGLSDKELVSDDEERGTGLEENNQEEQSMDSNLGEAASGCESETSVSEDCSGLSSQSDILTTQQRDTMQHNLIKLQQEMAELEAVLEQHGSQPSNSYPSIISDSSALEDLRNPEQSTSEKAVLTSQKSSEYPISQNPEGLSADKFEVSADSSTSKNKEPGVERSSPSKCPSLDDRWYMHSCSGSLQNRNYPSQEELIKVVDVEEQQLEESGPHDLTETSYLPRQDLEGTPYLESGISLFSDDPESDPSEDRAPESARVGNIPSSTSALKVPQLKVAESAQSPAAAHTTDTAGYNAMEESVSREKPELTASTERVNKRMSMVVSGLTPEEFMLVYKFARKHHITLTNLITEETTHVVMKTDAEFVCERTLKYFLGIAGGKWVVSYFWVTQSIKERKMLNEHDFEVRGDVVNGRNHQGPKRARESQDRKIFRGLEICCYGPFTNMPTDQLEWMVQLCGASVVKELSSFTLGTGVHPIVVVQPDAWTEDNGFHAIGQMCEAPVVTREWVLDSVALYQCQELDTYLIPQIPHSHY

SMILES | activity change, negative = inhibition | Potency
CCCOc1ccc(C2C(C(=O)c3ccc(C)o3)=C(O)C(=O)N2CCCn2ccnc2)cc1 (stereo not drawn) | -3.82% (inactive) | 
COc1ccc(S(=O)(=O)NC(CC(=O)NCc2ccccc2OC)c2ccco2)cc1 (stereo not drawn) | -1.17% (inactive) | 
CCOc1ccc(OCC)c(NC(=O)CN(C)S(=O)(=O)c2cccc3nsnc23)c1 | 0.0132% (inactive) | 
CCCC(=O)N1c2ccc(-c3csc(N)n3)cc2CC1C (stereo not drawn) | -1.31% (inactive) | 
CCSc1nc2c(c(=O)[nH]1)C(c1cccnc1)C(C(=O)OC(C)C)=C(C)N2 (stereo not drawn) | -0.428% (inactive) | 
O=C(NCCSc1ccccc1)c1ccco1 | 0.586% (inactive) | 
COc1ccc(-c2nnco2)cc1OC | -1.75% (inactive) | 
O=C1NC(c2ccncc2)Nc2sc3c(c21)CCCC3 (stereo not drawn) | 1.19% (inactive) | 
CC(C)n1c(C(O)c2ccccc2)nc2ccccc21 (stereo not drawn) | -0.718% (inactive) | 
c1ccc2c(CNn3cnnc3)cccc2c1 | -0.445% (inactive) | 
Cc1cnc(CNc2cc(-c3c(C)noc3C)ncn2)cn1 | -3.11% (inactive) | 
COC(=O)[C@@H]1C[C@@]2(O)[C@H](O)[C@H](O)[C@H](O)C[C@H]2N1CC1CCCCC1 | -2.7% (inactive) | 
FC(F)(F)c1cc(-c2cccs2)nc(NCc2ccco2)n1 | -4.7% (inactive) | 
Cc1cc(C)cc(OCc2nnc(SCC(=O)OC3CCCCC3)o2)c1 | -1.6% (inactive) | 
COc1ccc2c(c1)C=CC1(O2)N(CCO)c2ccccc2C1(C)C (stereo not drawn) | 7.47% (inactive) | 
CCCOc1cccc(C(=O)Nc2nnn(CCC)n2)c1 | -2.09% (inactive) | 
O=P(c1ccc2c(c1)OCCO2)(N1CCOCC1)N1CCOCC1 | -1.91% (inactive) | 
CCNC(=O)CN(c1ccc(C)cc1)S(=O)(=O)c1ccc(SC)cc1 | -0.138% (inactive) | 
Cn1cccc1C(=O)N1CCC[C@@]2(CCN(Cc3nccs3)C2)C1 | -1.08% (inactive) | 
COc1ccc(-c2nc3cnc(OC)nc3n(Cc3ccc(F)cc3)c2=O)cc1 | -2.13% (inactive) | 
CCC1=C(OC(=O)N(CC)CC)N2C(=O)OC(=NCC3CC3)[C@]2(C)[C@H]2C1=CC[C@H]1C(=O)N(CC(=O)OC)C(=O)[C@H]12 | -1.73% (inactive) | 
COC(=O)[C@@H]1C[C@H]2CC[C@H](O)C[C@H]2N1Cc1ccc(N2CCN(C)CC2)cc1 | -4.72% (inactive) | 
O=C(c1c(Cl)nc2sccn12)N1CCCc2ccccc21 | 0.508% (inactive) | 
O=C(c1cc(C(F)(F)F)cc(C(F)(F)F)c1)N1CCC2(CCCN(Cc3ccncc3)C2)CC1 | -0.118% (inactive) | 
Cc1cc(C)c(C#N)c(SCS(=O)c2ccc(C(C)(C)C)cc2)n1 (stereo not drawn) | 1.49% (inactive) | 
CCOC(=O)c1cc2n(c1N)-c1ccccc1C2=O |  | 15.8 µM (active)

SMILES | activity change, negative = inhibition | Potency
Cc1cccc(-c2cc(=O)c3cc(C)ccc3o2)c1 | -1.07% (inactive) | 
CC1CCN(c2nc3c(c(=O)[nH]c(=O)n3C)n2CCCc2ccccc2)CC1 | 4.69% (inactive) | 
CCN(CC)S(=O)(=O)c1ccc2nc(CSc3nnnn3-c3ccc(O)cc3)[nH]c2c1 | 0.906% (inactive) | 
C=CCSc1nc2c(c(=O)[nH]1)C(C(C)C)C(C#N)=C(N)O2 (stereo not drawn) | -0.716% (inactive) | 
CCC/C(O)=C1\C(=O)CC(C)(C)CC1=Nc1ccccc1OC | -1.06% (inactive) | 
N#CCC(=O)NC(=O)NCC1CC1 | -1.78% (inactive) | 
CC1CCCCC1NC(=O)CSc1nnc(N)s1 (stereo not drawn) | -1% (inactive) | 
Fc1ccc(-c2ccc(-c3nn4c(-c5ccco5)nnc4s3)o2)cc1 | -1.34% (inactive) | 
O=[n+]1c2c(n([O-])c3cc(Br)ccc31)CCC2 | -1.52% (inactive) | 
O=C(NC1CCCC1)c1ccc(Br)s1 | -2.61% (inactive) | 
O=C(Cn1nc(Cc2cccnc2)c2ccccc2c1=O)NCC1CCCO1 (stereo not drawn) | -1.23% (inactive) | 
CCN(CC)CCNC(=O)Cn1cnc2sc(C)c(S(=O)(=O)N3CCOCC3)c2c1=O | -0.894% (inactive) | 
Cc1n[nH]c(C)c1S(=O)(=O)N1CCCC(C(=O)NCC2COc3ccccc3O2)C1 (stereo not drawn) | -1.37% (inactive) | 
CCCOC(=O)Cc1c(O)c2ccccc2[nH]c1=O | -0.683% (inactive) | 
OCCCN1c2ccccc2Nc2nnc(-c3ccccc3)cc21 | 0.333% (inactive) | 
OCc1n[nH]c(CO)n1 | -3.47% (inactive) | 
O=c1c2c(nc3n1CCCCC3)sc1c(O)cccc12 | 0.259% (inactive) | 
CN(C)/C=N/c1cc(=O)n(C)c(=O)n1CC1CC1 | 0.349% (inactive) | 
COc1ccc(-c2oc3cc(OC)ccc3c2C(=O)c2ccc(C#N)cc2)cc1 | 0.239% (inactive) | 
COc1ccc(C2C3=C(CC(C)(C)CC3=O)Oc3ncn4nc(-c5cccnc5)nc4c32)cc1OC (stereo not drawn) | -0.0734% (inactive) | 
Cc1cccc2c3c(ccc12)C1=C(C(=O)C3=O)C(C)CO1 (stereo not drawn) | -7.86% (inactive) | 
FC(F)(F)c1ccc(CN2C[C@@H]3C(c4ccccc4)C4(c5ccccc5)CC3(C4)[C@H]2c2ccccc2)cc1 (stereo partly drawn) | 2.27% (inactive) | 
Cc1ccc(C(c2nnnn2CS(=O)(=O)c2ccc(C)cc2)N2CCC(C(N)=O)CC2)cc1 (stereo not drawn) | -1.57% (inactive) | 
CCOc1ccccc1N(CC(=O)NC1CCCCC1)C(=O)CCCC(=O)Nc1ccccn1 | -1.87% (inactive) | 
Cc1ccc(C)c(N2CCN(S(=O)(=O)c3ccc4c(c3)oc(=O)n4C)CC2)c1 | 1.05% (inactive) | 
COC(=O)[C@@H]1C[C@@]2(O)[C@H](O)[C@H](O)[C@H](O)C[C@H]2N1Cc1ccc(C(C)(C)C)cc1 | -2.44% (inactive) | 

SMILES | activity change, negative = inhibition | Potency
C(=C\c1ccccc1)/CSc1nnc(-c2cccnc2)n1Cc1ccco1 | -0.527% (inactive) | 
COc1cccc(CNC(=O)C2CCN(S(=O)(=O)c3cccc4cccnc34)CC2)c1 | -0.134% (inactive) | 
CC(=O)N(Cc1cccs1)C1CCOC(C)(C)C1 (stereo not drawn) | -1.07% (inactive) | 
CN1CCc2nc(-c3ccccc3)c(-c3ccccc3)cc2C1 | -0.939% [at 15.4 µM] (inactive) | 
CCc1c(C)nc(N)n2c(SCC(=O)N3CCN(c4ccccc4)CC3)nnc12 | -1.12% (inactive) | 
Cc1ccc(S(=O)(=O)c2c(N)n(C)c3nc4ccccc4nc23)cc1 | 3.01% (inactive) | 
CCOc1ccc(Cn2nnc(C(=O)NCc3ccccc3)c2N)cc1 | -0.882% (inactive) | 
Cc1cc(/C=N/n2cnnc2)c(C)n1-c1cccc(C(=O)O)c1 | -0.794% (inactive) | 
CC(=O)NC1CC2CCCC(C1)N2CC(=O)Nc1ccccc1 (stereo not drawn) | 5.73% (inactive) | 
Cc1ccccc1OCC(=O)Nc1ccc(N2CCN(C(=O)C(C)C)CC2)c(Cl)c1 | -0.753% (inactive) | 
CCC(=O)c1ccc(OCC(O)CN2CCN(c3cccc(C(F)(F)F)c3)CC2)cc1 (stereo not drawn) | -3.1% (inactive) | 
Cc1cc(C(=O)Nc2c(C)n(C)n(-c3ccccc3)c2=O)cs1 | -7% (inactive) | 
CCN1C(=O)c2cccc3c(N)ccc1c23 | -1.28% (inactive) | 
Cc1cn(COC/C=C/c2ccccc2)c(=O)[nH]c1=O | 1.28% (inactive) | 
CN1CCCC1CCO[C@@](C)(c1ccccc1)c1ccc(Cl)cc1 (stereo partly drawn) | -4.61% [at 3.08 µM] (inactive) | 
COC(=O)[C@@H]1C[C@@]2(O)[C@@H](O)[C@@H](O)[C@@H](O)C[C@H]2N1Cc1ccc(C)s1 | -3.88% (inactive) | 
COc1ncc2nc(-c3ccc(Cl)cc3)c(=O)n(-c3ccccc3)c2n1 | -0.967% (inactive) | 
Cc1ccc(OS(=O)Nc2cccc3nccnc23)cc1 (stereo not drawn) | -0.816% (inactive) | 
CC(=O)Nc1ccc(S(=O)(=O)N2CCSCC2)cc1 | 0.335% (inactive) | 
Cc1sc2c(c1C)c(=O)n(-c1ccccc1)c1nncn21 | -0.541% (inactive) | 
COC(=O)c1cc(NC(=O)CN2CCC(C(N)=O)(N3CCCCC3)CC2)cc(C(=O)OC)c1 | -2.28% (inactive) | 
O=C(C(Cc1ccccc1)n1cccc1)N1CCN(C2CCCCC2)CC1 (stereo not drawn) | 0.978% (inactive) | 
COC(=O)Nc1ccc(S(=O)(=O)N(C)CC(F)(F)C(F)F)cc1 | 2.58% (inactive) | 
CCCn1c(=O)c2[nH]c(C3CCCC3)nc2n(CCC)c1=O | inactive | 
Nc1nnc(C2CCCC2)s1 | 0.21% (inactive) | 
COc1ccc(-n2c(SCC(=O)OC(C)C)nnc2-c2ccccn2)cc1 | -0.81% (inactive) | 

SMILES | activity change, negative = inhibition | Potency
C/C(=C\C(=O)c1ccccc1)Nc1cccc(O)c1 | 0.601% (inactive) | 
COc1ccccc1CNC(=O)C1CCN(S(C)(=O)=O)CC1 | -0.664% (inactive) | 
CCNc1nc(NCC)nc(N(C)n2cnnc2)n1 | -1.9% (inactive) | 
Cc1cc2nc3c(=O)[nH]c(=O)nc-3n(C[C@H](O)[C@H](O)[C@H](O)CO)c2cc1C |  | 7.94 µM (active)
Cc1c(C(=O)CN2CCOCC2)[nH]c2ccccc12 | -2.09% (inactive) | 
COc1cccc([C@H]2Oc3ccc(OC)cc3/C(=N\OCC[C@@H]3C=C[C@H](OC(C)=O)[C@H](COC(C)=O)O3)[C@@H]2O)c1 | 1.43% [at 15.4 µM] (inactive) | 
C/C(O)=C\c1nc(=O)c2c(C)cc(C)nc2n1-c1ccccc1 | -4.52% (inactive) | 
COc1ccc(OC)c(CN2C(=O)CCC2(C)C(=O)NC2CCCCCC2)c1 (stereo not drawn) | 0.0804% (inactive) | 
Cc1ccc2nc(NC3=NCN(CCc4ccccc4)CN3)nc(C)c2c1 | -1.27% (inactive) | 
CCCCOc1ccc(-c2nnc(-c3ccco3)o2)cc1 | 0.772% (inactive) | 
Cc1c(S(=O)(=O)O)oc2c1C(=O)C(=O)c1c-2ccc2c1CCCC2(C)C |  | 31.6 µM (active)
COCCN(C(=O)CCC(=O)Nc1ccccn1)C(C(=O)NCCC(C)C)c1ccc(OC)cc1 (stereo not drawn) | -1.69% (inactive) | 
COc1ccc(Cl)cc1S(=O)(=O)N1CCN(CC(=O)C(C)(C)C)CC1 | -0.719% (inactive) | 
O=C(COc1ccc(S(=O)(=O)NCCc2ccccc2)cc1)N1CCCC1 | -2.13% (inactive) | 
CC(=O)c1sc2nc(SCC(=O)N3CCCCC3)[nH]c(=O)c2c1C | -1.57% (inactive) | 
CCOc1ccc(C2C(C(=O)O)c3ccccc3C(=O)N2CCN2CCOCC2)cc1 (stereo not drawn) | -2.05% (inactive) | 
CC(C)C[C@H](NC(=O)NCCc1ccc(Cl)cc1)C(=O)O | 0.662% (inactive) | 
CCCCCn1c(SCCC(C)C)nc2c1c(=O)[nH]c(=O)n2C | -2.32% (inactive) | 
COc1cc(-c2nc(S(=O)(=O)c3ccc(Cl)cc3)c(N(C)C)o2)cc(OC)c1OC | -2.4% (inactive) | 
CCCCCCCCCc1ccc(OCCOCCOCCOCCOCCOCCOCCOCCOCCO)cc1 | -3.36% (inactive) | 
CCn1ncc(Br)c1C(=O)Nc1cc(C)ccc1F | -0.796% (inactive) | 
CCc1nc(Nc2ccc3nccnc3c2)c2oc3ccccc3c2n1 | 4.22% (inactive) | 
CCCc1nc2ccccc2c(=O)n1/N=C/c1ccc(O)c(O)c1 | 0.0898% (inactive) | 
COCc1[nH]nc2c1C(C1C=CCCC1)C(C#N)=C(N)O2 (stereo not drawn) | -1.17% (inactive) | 
CCOC(=O)c1cc2n(c1C)-c1ccccc1C2=O | -2.66% (inactive) | 
